Measured values reported in PubChem BioAssay AID1508600 (Functional Genomics Laboratory (NCATS/FGL), 2020).
Out of some 53,000 sequences screened, about 3,700 (7%) were called active.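 The calls were made as follows: active = gene knockdowns whose robust z-score for IL-1 alpha signal is at least 2 or at most -2, so actives lie on both sides; inactive = the rest.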 Shown is part of a subset that was picked to be rich in actives.

experiment: Components of the Cytosolic LPS Sensing Pathway: Gene Identification via Genome-wide siRNA Screen; conditions: RAW264.7 macrophages, IL-1a HTRF, actives lie on both sides, screened at 100 nM (by protocol), cells primed 5 h with Pam3CSK4 first;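 also: robust z of the log signal after scaling to non-targeting control siRNA wells of the plate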
In short: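 Supernatant IL-1a by HTRF from RAW264.7 cells primed with Pam3CSK4 (5 hours) and transfected with LipidA (24 hour) after 48h siRNA knockdown at 100 nM; cell viability checked with CellTiter-Glo.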

Question: With GGAAGAUUAUAUUGAGAGATT against Bnip3 as the sequence, how does the z-score read?
Answer: 1.11 (inactive)

Question: Which z-score does the source give for GGGAAAGCACUCCAACACATT against Frem1 here?
Answer: -2.12 (active)

Question: Which z-score does the source give for CCCUCAGAUCUUUCAGUCUTT against Btbd16 here?
Answer: -1.01 (inactive)

Question: Which z-score does the source give for CGGCAAAUUCGUGAAAAGGTT against Olfr575 here?
Answer: 0.118 (inactive)

Question: For CCUAUUGAUUGUAUAUCCATT against Emc2, which z-score is on record?
Answer: -0.429 (inactive)

Question: With GGAACCAGAGGACAAAGACTT against Ccdc96 as the sequence, how does the z-score read?
Answer: -2.43 (active)

Question: For GCUGAACCUAUGAGGGAGATT against Gpank1, which z-score is on record?
Answer: 0.809 (inactive)

Question: With GGAGAAUAUUCUCUGUGGATT against Rab11fip5 as the sequence, how does the z-score read?
Answer: -2.71 (active)

Question: For GGAGCCUAUACUGAUUUAUTT against Tomm7, which z-score is on record?
Answer: 2.13 (active)

Question: With GCCCUAUCUACGAUGAAAATT against Scamp2 as the sequence, how does the z-score read?
Answer: -0.197 (inactive)

Question: For GGCCAUAAAACAUAAGCUATT against Tmem17, which z-score is on record?
Answer: 0.163 (inactive)

Question: For GGGAUACAAUGUAACAUACTT against L1cam, which z-score is on record?
Answer: -0.0915 (inactive)

Question: For GGCAAUCAUUGGACUAUACTT against Nckap1, which z-score is on record?
Answer: -2.81 (active)

Question: Which z-score does the source give for CGAGGCUAACAAACUCAUATT against Guca2a here?
Answer: 0.883 (inactive)

Question: For CCUUUGGUAAUCUCCAAAATT against Amph, which z-score is on record?
Answer: 0.862 (inactive)

Question: For GGAGCAGCUGAGAGAAAAATT against Ccdc144b, which z-score is on record?
Answer: -0.413 (inactive)

Question: With GGGUUUGACUGUACAGUACTT against Adamts4 as the sequence, how does the z-score read?
Answer: -1.29 (inactive)

Question: Which z-score does the source give for GGAGUUCUUCACGCGUAACTT against G6pd2 here?
Answer: 0.599 (inactive)

Question: With GGCCCUGUGUUUAUCAAAGTT against Cntn3 as the sequence, how does the z-score read?
Answer: 0.814 (inactive)

Question: With GGUACGGUAUGGAGAUCGGTT against Atpaf2 as the sequence, how does the z-score read?
Answer: 0.593 (inactive)

Question: With GGUCUUGUGCAUAAAACAGTT against Ece2 as the sequence, how does the z-score read?
Answer: -1.06 (inactive)

Question: For GGAAAUCCUUGACUACAUUTT against Cyp2b19, which z-score is on record?
Answer: 0.31 (inactive)

Question: For GCAUUAUGGAAAGUUGGAGTT against Gabra4, which z-score is on record?
Answer: 0.915 (inactive)

Question: For “GGUAUGAGAUUACCUUCACTT against 1700037H04Rik”, which z-score is on record?
Answer: -1.16 (inactive)

Question: With GGAGAGAAAAAAGUCUCUCTT against Olfr66 as the sequence, how does the z-score read?
Answer: 2.55 (active)

Question: With GGAGAACCAUAAUAAGAGUTT against Tnfrsf26 as the sequence, how does the z-score read?
Answer: -2.88 (active)

Question: For CCUAAAAAGAGGAAAAGGGTT against Psg29, which z-score is on record?
Answer: -0.254 (inactive)

Question: Which z-score does the source give for GCUUUGAUGGAUUCUAAUCTT against Htt here?
Answer: 1.09 (inactive)

Question: With CCAAGGGUUAAGUCUUCAUTT against Zranb1 as the sequence, how does the z-score read?
Answer: 0.738 (inactive)

Question: Which z-score does the source give for GCAGCCUAUUACCUCAGACTT against Nwd2 here?
Answer: 1.02 (inactive)

Question: With CGGAUAUCCACAAAUAUCGTT against Atp1b3 as the sequence, how does the z-score read?
Answer: 0.508 (inactive)

Question: With GCCUCUGUUCCAUCUUGGATT against F830104G03Rik as the sequence, how does the z-score read?
Answer: 1.61 (inactive)

Question: With GGGAAAGAGUUUUACAAACTT against Ttc22 as the sequence, how does the z-score read?
Answer: 2.74 (active)

Question: With GGUGGUCUACUUCACCGCATT against Slc6a20a as the sequence, how does the z-score read?
Answer: 0.466 (inactive)

Question: Which z-score does the source give for GGGUUGAUUUGGUGUUUUATT against Usp46 here?
Answer: 0.673 (inactive)

Question: Which z-score does the source give for GCAUUAGAACAAAGGAUGCTT against Rps19 here?
Answer: 0.278 (inactive)

Question: Which z-score does the source give for CCGGAGCUUUAUUGACACGTT against Rbm19 here?
Answer: 1.15 (inactive)

Question: With GGCAGACAUAAGGCUUUCUTT against Olfr1056 as the sequence, how does the z-score read?
Answer: -0.754 (inactive)

Question: Which z-score does the source give for GGUGAGAAGACCAUUGAUUTT against Insr here?
Answer: 0.459 (inactive)

Question: For GCGAUUUGUGGUUCUCAUATT against Rnf103, which z-score is on record?
Answer: -0.559 (inactive)

Question: With GGUAGAAAUUUACCUCAUUTT against Dusp4 as the sequence, how does the z-score read?
Answer: -1.42 (inactive)

Question: With “UGAUAUUUGGUGUAUUCAGTT against Olfr972” as the sequence, how does the z-score read?
Answer: -2.06 (active)

Question: Which z-score does the source give for GGCAUCUCCUCGAAUUUAUTT against Theg here?
Answer: -0.737 (inactive)

Question: Which z-score does the source give for GGAGUGUUUGAGAAAUACCTT against Pnpla7 here?
Answer: 3.32 (active)

Question: Which z-score does the source give for GGAAAUAAAUGGCAGCAUGTT against H2-T3 here?
Answer: 1.47 (inactive)

Question: For CCGUCCAUUGCACUGGAUATT against Arntl2, which z-score is on record?
Answer: 0.024 (inactive)

Question: With “GUCACUGAUACUCAAUAAATT against Vmn1r172” as the sequence, how does the z-score read?
Answer: -1.45 (inactive)

Question: For CGACCUGAAAGAUUCGGAATT against Ppara, which z-score is on record?
Answer: -1.04 (inactive)

Question: With GGUAUGGAUGCUUGAGAAATT against Ccdc77 as the sequence, how does the z-score read?
Answer: -1.15 (inactive)

Question: With CGCAGGUGAGAGCAAUGUUTT against Lrrn4cl as the sequence, how does the z-score read?
Answer: -1.35 (inactive)

Question: For GGCAUGAGCUAUCAGGACUTT against Efcab6, which z-score is on record?
Answer: 1.37 (inactive)

Question: Which z-score does the source give for GGAUAUGAACAAUAGCAUATT against Kcna1 here?
Answer: 2.2 (active)

Question: For CGUGUGUUCCGGAAACAGATT against Tnfrsf11b, which z-score is on record?
Answer: -0.188 (inactive)

Question: Which z-score does the source give for GUUACCUCUGUGUUGUACUTT against Olfr60 here?
Answer: -0.148 (inactive)

Question: Which z-score does the source give for CGAGACAGUUUCCAUAGCGTT against Spen here?
Answer: -0.271 (inactive)

Question: For GGACAGAGUUUUCAUUUUGTT against Rptn, which z-score is on record?
Answer: -1.51 (inactive)

Question: With GGUUCUUAUCUCUAUUCAGTT against Olfr1270 as the sequence, how does the z-score read?
Answer: 0.432 (inactive)

Question: For GGUUUUUGUUAAGGUCAAUTT against Abca16, which z-score is on record?
Answer: 0.209 (inactive)

Question: For GCCAUAAAACAGAAUCUCATT against Tmco5b, which z-score is on record?
Answer: -0.309 (inactive)

Question: Which z-score does the source give for GGAGCAACUACAAACAUCUTT against Acss2 here?
Answer: 2.35 (active)

Question: For GGCAAUUCAUUGCAUGUUATT against Cdc42ep3, which z-score is on record?
Answer: -0.177 (inactive)

Question: With GGUAGGAAUUUGGAAAACUTT against H2-T24 as the sequence, how does the z-score read?
Answer: 1.5 (inactive)

Question: For CGAGCAAUGUUAAAAAUGATT against Slain2, which z-score is on record?
Answer: -0.993 (inactive)

Question: For GCCGCUUAUAUGUAUCGCUTT against Adipoq, which z-score is on record?
Answer: 2.54 (active)

Question: For GGACUCCUCAUGCUGAAGATT against Cdh13, which z-score is on record?
Answer: 1.97 (inactive)

Question: For GGAGCACUAUGAUGAGUUCTT against U2af1, which z-score is on record?
Answer: -0.452 (inactive)

Question: Which z-score does the source give for GGAAUGUGUCUUCUCAAGUTT against A530021J07Rik here?
Answer: 2.35 (active)

Question: Which z-score does the source give for GUGGAUACGUGGGAAAGUCTT against Nmnat1 here?
Answer: 0.0316 (inactive)

Question: Which z-score does the source give for GGGCAAUGAUUUCGCCUUCTT against Ninj1 here?
Answer: 0.337 (inactive)
